Source: PubChem (National Center for Advancing Translational Sciences (NCATS))
LmPK inh = LmPK (Leishmania mexicana) enzyme inhibition; hit rate 0.37% among 290,000; Potency, µM (doses to about 57.5 µM), inactives show top-dose activity change, negative = inhibition, actives largely listed as inhibitors; purified LmPK, Kinase-Glo ATP luminescence, 1 h; Q27686; AID 1721; active means well fitted curve in the direction sought with a large enough effect; inconclusive means small, poorly fitted or top-dose-only effect, or another doubt; inactive means no such curve, though single readings can be large; an effect the other way counts as inactive or inconclusive; further: potency means the concentration at half of the fitted maximal effect; on the % scale 0 is the no-effect control and ±100 the full control effect
Target sequence (Q27686 whole entry, looked up): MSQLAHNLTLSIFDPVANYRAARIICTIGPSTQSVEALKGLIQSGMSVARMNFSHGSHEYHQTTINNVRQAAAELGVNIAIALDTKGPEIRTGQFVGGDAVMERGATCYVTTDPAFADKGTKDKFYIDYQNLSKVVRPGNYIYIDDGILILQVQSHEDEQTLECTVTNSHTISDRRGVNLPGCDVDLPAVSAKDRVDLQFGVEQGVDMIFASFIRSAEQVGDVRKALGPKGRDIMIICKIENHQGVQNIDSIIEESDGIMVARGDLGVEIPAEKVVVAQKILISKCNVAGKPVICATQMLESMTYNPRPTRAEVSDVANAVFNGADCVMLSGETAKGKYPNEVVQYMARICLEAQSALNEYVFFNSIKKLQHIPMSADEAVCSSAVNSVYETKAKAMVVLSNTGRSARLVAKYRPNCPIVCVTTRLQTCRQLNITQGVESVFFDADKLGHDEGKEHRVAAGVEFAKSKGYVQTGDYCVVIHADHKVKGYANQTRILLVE
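Purified LmPK (0.1 nM) with 0.5 mM PEP and 0.1 mM ADP in imidazole buffer pH 7.2 with MgCl2/KCl, 1 h at room temperature. ATP formed was read by luciferase luminescence and normalized to no-enzyme and uninhibited controls.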
SARS PLP yeast = inhibitors of SARS-CoV papain-like protease in yeast; AID 485353; S. cerevisiae expressing SARS-CoV PLpro, growth rescue; hit rate 0.19% among 330,000; Potency, µM (titrated, usually from 32.9 µM), for the others: at the highest dose activity, positive = growth rescue, actives largely listed as activators; further: potency means the concentration at half of the fitted maximal effect; 0% is about no effect; nearly all actives have a fitted effect of over 55% in size
Shiga toxin inh = inhibitors of Shiga toxin in Vero cells | inhibition, % at 38.7 µM | hit rate 9.2% among 290,000 | AID 2315 | Vero cells, Shiga toxin protein synthesis inhibition reporter; in the data active means inhibition mostly above about 28%, no sharp cut-off; inactive means mostly below about 43%; further: 0% is about no effect
NS1 inh = inhibitors of influenza NS1 protein function; Potency, µM (series often up to 46.1 µM), for the others: at the top dose activity, positive = more growth; hit rate 0.4% among 270,000; further: potency means the concentration at half of the fitted maximal effect; actives are rising curves; nearly all actives have a fitted effect of over 50% in size
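Read-out: OD600 growth recovery of NS1-expressing budding yeast. Cells grown overnight at 30C in -URA glucose medium, washed, resuspended and diluted 1:100 in 2% galactose assay medium, pH 6.0. Same strain lacking NS1 served as positive control.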
Tb PYK inh = inhibitors of Trypanosoma brucei pyruvate kinase. Q57TT1. TbPYK enzyme, Kinase-Glo Plus ATP luminescence, 45 min. Potency, µM (highest dose often 76.8 µM), inactives show top-dose activity, negative = inhibition, hits mostly inhibitors. hit rate 0.12% among 410,000. AID 624173; active means well fitted curve in the direction sought with a large enough effect; inconclusive means small, poorly fitted or top-dose-only effect, or another doubt; inactive means no such curve, though single readings can be large; an effect the other way counts as inactive or inconclusive; further: potency means the concentration at half of the fitted maximal effect; on the % scale 0 is the no-effect control and ±100 the full control effect; nearly all actives have a fitted effect of over 50% in size
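ADP (130 uM final) triggers the TbPYK reaction after compound addition; incubation is 45 min at room temperature. Kinase-Glo Plus is then added and luminescence imaged. Normalized data are fitted to concentration-effect curves.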
CHX counter = counter-screen for Shiga toxin inhibitors: cycloheximide protein synthesis inhibition; cell reporter, cycloheximide protein synthesis inhibition counterscreen; hit rate 12% among 300,000; max response, %; in the data active means max response mostly above about 13%, no sharp cut-off; inactive means mostly below about 14%; further: read at 38.3 µM for the half of the compounds with a filed dose; 0% is about no effect
Numbers without * were called inactive; i = inactive; u = inconclusive; x = not tested or not shown; [ ] = remark or other dose. This excerpt belongs to a sample that is enriched for hits. Unless noted, the call rests on the fitted dose curve.

SMILES | LmPK inh | SARS PLP yeast | Shiga toxin inh | NS1 inh | Tb PYK inh | CHX counter
COc1ccc(/C=C2/CCOC2=O)cc1 | -2% | 2% | -2 | 9% | -8% | 18*
Cc1oc2cc3oc(=O)c(CCC(=O)NC4CC4)c(C)c3cc2c1C | 0% | -2% | 1 | 9% | -1% | -4
CN(C(=O)C1CCCN1S(=O)(=O)c1ccc(Cl)cc1)c1ccccc1 (configuration not stated) | x | 1% | x | x | -3% | x
NC(=O)C1CCN(C(=O)COc2ccc3ccccc3c2Br)CC1 | 0% | u | 13 | 9% | -5% | 6
COc1ccc(/C=N/NC(=O)c2ccc(Br)o2)cc1Cn1cc([N+](=O)[O-])cn1 | 3% | 14% | 77* | 6% | -6% | 39*
C/C(=N\Nc1ccc(C(F)(F)F)cn1)c1ccncc1 | 1% | -6% | 101* | x | 0% | 24*
O=C(CSCC(=O)N1CCCCC1)Nc1nc(-c2ccc(Cl)s2)cs1 | 5% | -28% | 81 | -74% | 5% | 16*
CCC(=O)N1N=C(c2ccc(NS(C)(=O)=O)cc2)CC1c1ccc(N(C)C)cc1 (configuration not stated) | -2%[11.5 µM] | 3% | 72* | x | 2% | 30*
CC1C/C(=N\NC(=O)c2ccc([N+](=O)[O-])cc2)CC(C)(C)C1 (configuration not stated) | 3% | 0% | 16 | 5% | -5% | 7
O=C(/C=C/c1ccc(I)cc1)c1ccc(B(O)O)cc1 | x | x | 16* | x | x | 29*
CC(=O)NNc1nc(-c2ccc(C)cc2)cs1 | -8% | 4% | 71* | u | 2% | 23*
COc1ccc(-c2cc(-c3c(O)c(OC)c4occc4c3OC)[nH]n2)cc1OC | -1% | -24% | 25 | -47% | -2% | 23*
Oc1[nH]c2ccc(Br)cc2c1N=NC(=S)N1CCOCC1 | 22µM* | -1% | -8 | -37% | u | 1
Cc1ccc2c(c1)N=C(c1ccccc1)CC(C(Cl)Cl)=N2 | u | -2% | 84* | -31% | -19% | 37*
COc1cc(SC)ccc1C(=O)N1CCN(Cc2ccccc2)CC1 | -1% | 1% | -14 | 4% | -3% | -2
COc1ccc(C(=O)Nc2ccc(Cn3ccnc3)cc2)cc1OC | -1% | 1% | 21* | 0% | -2% | 13*
COc1ccc(C(=O)NCC(=O)NCc2ccc3c(c2)OCO3)cc1[N+](=O)[O-] | x | x | x | x | -12% | x
O=C(NN=C1C2CC3CC1CC(Cl)(C3)C2)c1cccs1 | -5% | -5% | 35 | x | 4% | 45*
O=C1C=CC(=O)N1c1cccc(-c2ccccc2)c1 | u | -7% | 20 | -48% | 5µM* | 16
CCc1c(C(=O)Nc2cc(C)ccc2OC)[nH]c(C)c1C(C)=O | -1% | 1% | -8 | -10% | -6% | -2
CC(NC(=O)COC(=O)c1ccc2c(=O)n3c(nc2c1)CCCCC3)c1ccccc1 (configuration not stated) | x | 5% | x | x | 1% | x
NCCN | x | x | x | x | -7% | x
Cc1occc1C(=O)N/N=C/c1ccc(OCc2ccccc2)cc1 | u | -2% | 63* | -80% | -4% | 45*
CCOC(=O)c1c(C)[nH]c(C)c1S(=O)(=O)NCC(=O)Nc1cccc(SC)c1 | x | x | x | x | -7% | x
C/C(=N\NC(=O)c1cc(C)oc1C)c1ccc(N2CCOCC2)cc1 | 0% | -2% | 54* | x | 1% | 37*
SMILES | LmPK inh | SARS PLP yeast | Shiga toxin inh | NS1 inh | Tb PYK inh | CHX counter
COc1ccc(CC(=O)O/N=C(\N)Cc2cccc3ccccc23)cc1 | 2% | -55% | -9 | -12% | 1% | 5
CCOc1ccc(OCc2cccc(C(=O)N/N=C/c3cccnc3)c2)cc1 | 3% | 8% | 166* | 7% | 0% | 88*
Cc1ccc(-n2nc3ccc(N)cc3n2)cc1 | -1% | -11% | 95 | 2% | 17% | 28*
COCc1nn2c(N)c(C#N)cnc2c1-c1ccccc1 | 6% | -7% | -5 | 6% | 11% | -1
COc1ccc(NC(=O)c2[nH]c(C)c(C(C)=O)c2C)cc1 | -2% | -2% | 79* | -1% | -17% | 42*
C/C(CC(=O)Nc1ccc(C)c(Cl)c1)=N\NC(=O)c1ccco1 | 0% | -1% | 94* | 1% | 4% | 45*
O=C(O)c1c(NC(=O)c2cccc3ccccc23)sc2c1CCC2 | 0% | -25% | 16 | -79% | 3% | -2
COc1ccc(C(=O)/C=C/Nc2c(C)n(C)n(-c3ccccc3)c2=O)c(OC)c1 | 3% | 0% | -5 | x | -21% | -2
O=C(COC(=O)Cc1c(Cl)cccc1Cl)NCc1ccccc1 | x | x | x | x | 5% | x
O=[N+]([O-])c1ccc(N/N=C/c2cccc(O)c2O)cc1 | 7% | -11% | x | -55% | -12% | 27*
O=C(Nc1cccc(N2C(=O)C3CCCCC3C2=O)c1)c1ccccc1 (configuration not stated) | -12% | -5% | -34 | 10% | 5% | -2
Cc1c(O)c(=O)ccn1Cc1ccccc1 | 4% | 10µM* | -12 | u | 5% | -4
N#C/C(C(N)=O)=C1/CCCN1Cc1ccccc1 | x | x | x | x | 0% | x
COc1ccc(NC(=O)C(=O)NNC(=O)c2cccs2)cc1 | 1% | -30% | 10 | -7% | 1% | 15*
COc1cc2oc(=O)cc(-c3ccc(-c4ccc(O)cc4)cc3)c2c(OC)c1OC | x | u | i | x | -1% | 6
CCOC(=O)C1CCN(C(=O)COC(=O)c2cccc(F)c2)CC1 | -10% | 0% | 72* | x | 4% | 22*
C[C@H]1CN(CCc2ccccc2)C(=O)[C@@H]1CC(=O)Nc1ccccc1 | x | x | x | x | -5% | x
COC(=O)c1ccccc1NC(=O)c1ccccc1OC | 1% | -3% | 34 | -82% | -9% | -1
COc1ccc2sc3ccccc3c(=O)c2c1OC | -2% | -7% | 71* | -77% | -2% | 34*
Cc1ccc(C2NC(=O)c3c(sc4c3CCN(C)C4)N2)o1 (configuration not stated) | 2% | -6% | -13 | -33% | 4% | -2
O=C(O)c1ccc(-c2ccc(/C=N/Nc3ccc([N+](=O)[O-])cc3)o2)cc1 | -2% | -4% | 92* | -4% | 1% | 16*
C/C(=N\Nc1nc2ccccc2s1)c1ccc2c(c1)OCO2 | 4% | -3% | 70* | 14% | -3% | 54*
O=C1NC(=O)c2c(Br)c(Br)c(Br)c(Br)c21 | x | x | x | x | 3% | x
Cc1ccc(-c2nc3ccccc3o2)cc1NC(=O)c1ccc2c(c1)OCO2 | -5% | -5% | 126* | -4% | 16% | 50*
CCOc1ccc(CNC(=O)COc2cc(=O)n(C)c3ccccc23)cc1 | x | x | x | x | -1% | x
CCC(=O)c1ccc2c(c1)N(CCCN1CCN(CCO)CC1)c1ccccc1S2 | x | x | x | x | 2% | x
CC(C)N(Cc1ccccc1)C(=O)COc1ccccc1 | 3% | 2% | -4 | 2% | 7% | -1
CCC1CCC(C(=O)NC(C(=O)Nc2ccc3c(c2)OCCO3)C(C)C)CC1 (configuration not stated) | 0% | 6% | 50 | 5% | 2% | 23
